Among the test systems are EKVX NSCLC; SN12C renal; UO-31 renal; TK-10 renal; ACHN renal; CAKI-1 renal; A498 renal; CCRF-CEM leukemia; MOLT-4 leukemia.
What all share (test): NCI-60 one-dose screen, 48 h (100 = growth as untreated, 0 = no growth, -100 = all killed)
Common to all, as to conditions: 10 µM unless noted

Compounds without any hit were thinned out: in the full panel of roughly 83,000, 20% have a hit.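 Note: values are percent growth. 100 is the growth of untreated cells, values between 100 and 0 indicate rising inhibition; between -100 and 0 indicates cell death.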 Values without a mark were called inactive. Activity calls are given as the source filed them. How the source made its calls: active means growth percent below 10; inactive means the rest.

For the compound `O=[N+]([O-])c1ccc(/C=C/c2nc3ccccc3n3c(=S)[nH]nc23)cc1`, the growth was 70.7% with EKVX NSCLC; 71.1% with SN12C renal; 47.7% in the experiment on UO-31 renal; 127% in the experiment on TK-10 renal; 72.7% in the experiment with ACHN renal; 75.2% in the experiment on CAKI-1 renal. Moreover, the growth was 91.9% in the experiment on A498 renal, 69.8% in the experiment with CCRF-CEM leukemia and 75.5% in the experiment with MOLT-4 leukemia.

Turning to `COc1cc(-c2ccc(/C=N/NC(=O)c3[nH]c4ccc(Br)cc4c3-c3ccccc3)s2)cc(OC)c1OC`, the growth in the experiment with EKVX NSCLC was 73.7%; with SN12C renal, 92.6%; with UO-31 renal, 96.9%; in the experiment on TK-10 renal, 106%; in the experiment on ACHN renal, 75.6%; with CAKI-1 renal, 71.6%. The growth is 130% in the experiment with A498 renal and 79.1% in the experiment on MOLT-4 leukemia.

For `CNC(=O)c1cc(Oc2ccc3nc(NC(=O)Nc4cccc(OC(F)(F)F)c4)sc3c2)ccn1`, the growth in the experiment on EKVX NSCLC is 42.8%; with SN12C renal, 23.4%; with UO-31 renal, 14.5%; in the experiment on TK-10 renal it was -33.7% (active); with ACHN renal, -2.02% (active); with CAKI-1 renal it was -8.87% (active). For the same compound, the growth was 8.49% (active) with A498 renal, 52.9% with CCRF-CEM leukemia and 50.9% in the experiment on MOLT-4 leukemia.

`C=C1CCC2C3(C)COC(c4ccccc4F)OC3CCC2(C)C1CC(O)C1=CCOC1=O` (centres undefined): the growth in the experiment with EKVX NSCLC was 85.3%; with SN12C renal, 39.1%; in the experiment on UO-31 renal it was 11.7%; in the experiment with TK-10 renal, 107%; with ACHN renal, -23% (active); in the experiment with A498 renal it was 141%. Further, the values for the growth with CCRF-CEM leukemia and in the experiment with MOLT-4 leukemia were 16.7% and 48.9%, respectively.

Regarding `O=C(CCN1C(=O)/C(=C/c2ccc(F)cc2)SC1=S)N1CCOCC1`, the growth in the experiment with EKVX NSCLC was 87.2%; in the experiment with SN12C renal, 53%; in the experiment on TK-10 renal, 85.6%; in the experiment on ACHN renal it was 63.6%; in the experiment with CAKI-1 renal, 88.4%; in the experiment on A498 renal it was 72.5%. Besides, the growth is 66.6% with CCRF-CEM leukemia and 84% with MOLT-4 leukemia.

As to `Cc1ccc(NC(=O)[C@]23CCC(C)(C)CC2C2=CCC4[C@@]5(C)C[C@@H](O)[C@H](O)[C@@](C)(CO)C5CC[C@@]4(C)[C@]2(C)CC3)cc1` (some centres undefined), the growth in the experiment with EKVX NSCLC is 24.4%; in the experiment with UO-31 renal it was 25.4%; with TK-10 renal, 48%; with ACHN renal it was 23.7%; with A498 renal it was -1.05% (active); in the experiment on CCRF-CEM leukemia, -1.64% (active). In addition, the growth in the experiment on MOLT-4 leukemia was 0.258% (active).

For the origin of these results see PubChem BioAssay (NCI).
